Data taken from the supplement of paper PMC12297408.
Where “and” joins values, the source holds several entries; their conditions need not be identical. Equal entries are not always repeated. Unmarked numbers belong to inactive results.

System: Plasmodium falciparum NF54/iGP1_RE9H ulg8 stage V gametocytes
Experiment: gametocyte viability (luciferase signal relative to DMSO control) (% of DMSO control); higher = less gametocytocidal activity, active = 50 or less
Details: exposure time: 72 h
Method in brief: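 NF54/iGP1_RE9Hulg8 stage V gametocytes (day 12; ~2.5% gametocytemia, 3% hematocrit) were incubated with compounds at 10 µM or 1 µM final, in one well each, for 72 h at 37 °C in medium with 0.5% Albumax II. Luminescence after D-luciferin addition was read on an IVIS Lumina II. Viability refers to the mean of plate DMSO vehicle wells.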

SMILES	gametocyte viability (concentration: 1 µM)	gametocyte viability (concentration: 10 µM)
NC1(Cc2ccc(Cl)cc2)CCN(c2ncnc3[nH]ccc23)CC1	114	78.9
O=C1c2ccccc2-c2n[nH]c3cccc1c23	95.3 and 98.9	90.5 and 106
Clc1ccc(C2(c3ccc(-c4cn[nH]c4)cc3)CCNCC2)cc1	112	76.9
CC(=O)c1c(C)c2cnc(Nc3ccc(N4CCNCC4)cn3)nc2n(C2CCCC2)c1=O	98	103
CN1CCN(CCOc2cc(OC3CCOCC3)c3c(Nc4c(Cl)ccc5c4OCO5)ncnc3c2)CC1 [Saracatinib (AZD0530)]	94.4	92.2
CC(C)(C)Cn1c(N)nc2ccc(-c3[nH]c(C(C)(C)C)nc3-c3ccc(F)cc3)nc21	97.8	105
CN(C)C1CCN(C(=O)c2ccc(NC(=O)Nc3ccc(-c4nc(N5CCOCC5)nc(N5CCOCC5)n4)cc3)cc2)CC1	102	107
C[C@@H]1CN(CC(=O)Nc2ccc3c(c2)Cc2cccc(-c4cc(=O)cc(N5CCOCC5)o4)c2S3)C[C@H](C)O1	86	68
COc1ccc(-c2ccc3c(N4CCOCC4)nc(N4C[C@@H](C)O[C@@H](C)C4)nc3n2)cc1CO	97.1	108
Oc1ccc(-c2nc(-c3ccc(F)cc3)c(-c3ccncc3)[nH]2)cc1	112 and 117	115 and 132
Nc1nc(Nc2ccc(S(N)(=O)=O)cc2)nn1C(=O)c1c(F)cccc1F	101	85.9
CC(C)CC(=O)Nc1n[nH]c2c1CN(C(=O)C1CCN(C)CC1)C2(C)C	96.4	110
CO[C@H]1C[C@@H]2CC[C@@H](C)[C@@](O)(O2)C(=O)C(=O)N2CCCC[C@H]2C(=O)O[C@H]([C@H](C)C[C@@H]2CC[C@@H](O)[C@H](OC)C2)CC(=O)[C@H](C)/C=C(\C)[C@@H](O)[C@@H](OC)C(=O)[C@H](C)C[C@H](C)/C=C/C=C/C=C/1C [Rapamycin]	97.3	97.3
